Source: PubChem BioAssay
Unmarked numbers belong to inactive results. Inconclusive results are not listed. Calls of active or inactive are those of the source.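 How the source made its calls, unless noted: active means RAM network inhibition above 8.4% in each of two replicates, 3 SD over the compound average; inconclusive means above 8.4% inhibition in only one replicate; inactive means 8.4% inhibition or less in each replicate.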

Key:
[1] = S. cerevisiae growth inhibition in permissive medium (OD615), pilot counter-assay for S. cerevisiae lifespan shortening project, permissive growth control (AID 705;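 active means growth inhibition above 25% in both replicates, a cutoff set 3 SD above the mean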); settings: OD615, 24 h, at 10 µM, active compounds read high
[2] = S. cerevisiae growth inhibition in restrictive medium, OD615, pilot screen, restrictive growth control, yeast lifespan reduction project (AID 706;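 active means growth inhibition above a set limit, 3 SD over mean compound inhibition, in both replicates, cut at about 43% in these data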;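 further: modified DeaD lifespan yeast strain shifted to restrictive glucose medium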); settings: OD615, 48 h, at 10 µM, active compounds read high
[3] = viability of HCT116 without oncogenic beta-catenin – human colon tumor cells, pilot screen (AID 823;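 active means cell viability at or below a set limit in both duplicate runs, the limit being the all-compound median minus 4 SD, cut at about 23% in these data, passing the limit was not always enough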;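 further: 0% = wells killed by 20 µM Hyamine and 100% = untreated DMSO cell wells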); settings: HCT116 beta-catenin knockout viability, CellTiter-Glo, 60 h; at 10 µM; active compounds read low
[4] = viability of PTEN-null HCT116 cells – cell-based, HCT116 clonal line, CellTiter-Glo, pilot screen (AID 824;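 active means viability at or below 27.92% in each of two runs, the all-compound median minus 4 SD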;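 further: 0% = 20 µM Hyamine control and 100% = vehicle cell control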); settings: HCT116 PTEN-deleted viability, 60 h, at 10 µM, active compounds read low
[5] = RAM pathway blockade in budding yeast – dse1pr::URA3 reporter, 5-FOA selection, pilot screen (AID 869;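 active means inhibition over a set limit, the all-compound mean plus 3 SD, in both replicate runs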;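 further: 0% = DMSO wells with no growth and 100% = 10 µM 1-NA-PP1 with full growth; RAM network block rescues cells from 5-FOA so hits raise OD615 growth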); settings: S. cerevisiae dse1pr::URA3 5-FOA growth, OD615, 2 d; at 10 µM; active compounds read high; strain carries analog-sensitive mutant Cbk1 kinase
[6] = RAM signaling pathway blockade in yeast – S. cerevisiae, Pdr1DBD-CYC8 efflux-inhibited sensitized strain, primary screen (AID 1298);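 further: 0% = DMSO untreated cells without growth and 100% = 10 µM 1-NA-PP1 full growth; higher means more yeast growth rescued from 5-FOA killing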; settings: S. cerevisiae cbk1-as DSE1-URA3 strain, 5-FOA growth OD615, 2 d; at 50 µM; active compounds read high
[7] = doxorubicin toxicity protection in MRP-1 cells – H69AR cells, CellTiter-Glo, duplicate, MRP-1 activator project, pilot screen (AID 807;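 active means viability increase at or above a cutoff of the median across tested compounds plus 3 SD, cut at about 8.5% in these data, passing the limit was not always enough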;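 further: compound pretreatment 18-22 h then 72 h combined with doxorubicin; 0% = doxorubicin alone and 100% = vehicle without doxorubicin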); settings: H69AR viability with doxorubicin, CellTiter-Glo luminescence; at 10 µM; active compounds read high

SMILES | growth inhibition [1] | growth inhibition [2] | viability [3] | viability [4] | inhibition [5] | RAM network inhibition [6] | viability increase [7]
Cc1ccc(N2C(=O)Nc3ccc(Br)cc3C2(O)C(=O)NCCCN(C)C)cc1C (centres undefined) | -7.06% | -9.65% | 91.7% | 98.7% | 0.615% | 3.58% | 
Cc1cccc(N2CCN(C(=O)c3cc4c(=O)n(C)c5ccccc5c4n3C)CC2)c1C | -7.02% | -6.91% | 61.1% | 65.5% | 3.12% | 1.49% | 
O=C(Nc1nc2c(s1)CCCC2)c1ccc2ncsc2c1 | 14.5% |  | 68.4% | 76.7% | -0.135% | 0.27% | -2.76%
CCOCCn1c(-c2ccc(OC)cc2)nc2ccccc21 | -16.9% | -10.7% | 93.6% | 82.8% | 1.63% | 5.07% | 
COc1cc(C2CC(=O)N3CN(Cc4ccco4)CSC3=C2C#N)ccc1OCc1ccccc1 (centres undefined) | 7.01% |  | 77.8% | 83.5% | 1.65% | 2.55% | -5.42%
CCCCc1ccc(-c2nc(-c3ccncc3)no2)cc1 | -16.1% | -3.25% | 65.8% | 75.9% | 3.17% | 3.23% | 
Cc1onc(-c2ccccc2)c1C(=O)Nc1nnc(N(C)Cc2ccccc2)s1 | -12.4% | -20.5% | 89.8% | 88.8% | 1.02% | 9.12% | 
O=C(Cn1c(=O)oc2cc(S(=O)(=O)N3CCCC3)ccc21)NCc1ccccn1 | 8.21% | 0.96% | 107% | 104% | 1.01% | -0.87% | 
O=C1C=C(O)CC(c2ccc(Cl)cc2)C1 (centres undefined) | -2.77% | 0.79% |  | 103% | -0.37% | 8.23% | 
N#Cc1nc(COc2cccc(Cl)c2)oc1N1CCCC1 | 4.94% | 11.2% | 82.7% | 82.7% | -0.7% | 0.47% | 
O=C(CSCc1ccc(Cl)cc1)NCC1CCCO1 (centres undefined) | -7.79% | -2.08% | 102% | 101% | 1.34% | 3.99% | 
c1cncc(-c2nnc(SCc3cccc4ccccc34)o2)c1 | -6.93% |  | 103% | 91% | 1.16% | 0.49% | -0.01%
Cc1cccc(C2CC(c3ccccc3)Nc3ncnn32)c1 (centres undefined) | 3.16% | 13.8% | 91.9% | 93.8% | 1.7% | 0.37% | 
CCOc1ccc2nc3ccc4[nH]onc4c3c2c1 | 0.485% | 1.57% | 74.8% | 66.5% | 2.8% | 6.1% | 
COc1ccc(NC(=O)CSc2nnc(Cn3c(=O)sc4ccccc43)n2C)c(OC)c1 | 2.11% |  | 101% | 92.7% | -0.285% | 1.01% | -4.82%
Cn1c(=O)[nH]c(=O)c2c1nc(SCC(=O)Nc1ccccc1)n2Cc1ccccc1 | -4.58% | 0.385% | 92% | 94.6% | 0.935% | 2.08% | 
Cc1cccc(-n2ncc3c(N4CC(C)CC(C)C4)ncnc32)c1 (centres undefined) | -1.33% | -3.92% | 59.9% | 78.1% | 1.74% | 6.19% | 
O=C1Cc2ccccc2C(=O)N1CCc1ccccc1 | 12.3% | 66% (active) | 97.2% | 92.8% | 1.75% | 2.61% | 
CCOC(=O)CNC(=O)CSc1nnc(-c2ccco2)n1Cc1ccco1 | 6.66% |  | 97.2% | 98.2% | 0.765% | 3.76% | -2.83%
COC(=O)Cn1c(=NC(=O)CSC(C)=O)sc2ccccc21 | 4.79% |  | 98.5% | 101% | 2.89% | 5.91% | -1.9%

SMILES | growth inhibition [1] | growth inhibition [2] | viability [3] | viability [4] | inhibition [5] | RAM network inhibition [6] | viability increase [7]
Cn1c(CNc2ccccc2O)nc2ccccc21 | -5.35% |  | 68.8% | 64% | 0.42% | -1.31% | -6.1%
O=C(CCc1ccccc1)Nc1nnc(-c2ccc3c(c2)CCCC3)o1 | -1.89% | 11.3% | 53.6% | 72.1% | 0.09% | 5.06% | 
CCOC(=O)c1c(N)sc2c(OC)c(Br)ccc12 | 21.3% |  | 99.8% | 102% | -2.46% | 5.62% | 0.76%
Brc1ccc(CSc2ncn[nH]2)cc1 | -0.435% | 12.1% | 95.3% | 95.3% | 0.94% | 0.27% | 
CN(C)S(=O)(=O)c1ccc(S(=O)(=O)N2CCN(CCC#N)CC2)cc1 | -0.96% | 2.05% | 102% | 101% | 0.005% | -1.81% | 
COc1ccccc1C1CC(c2ccc(Cl)cc2Cl)Nc2nc(N)nn21 (centres undefined) | -5.97% | 25.2% | 86.1% | 85% | 1.62% | 7.09% | 
COc1ccccc1CNC(=O)CN1CCN(Cc2ccc(Cl)cc2)C1=O | 7.3% | 10.3% | 98.3% | 92.5% | 1.5% | 0.67% | 
Cc1ccc(Cl)cc1N1CCN(C(=O)c2cc3c(=O)n(C)c4ccccc4c3n2C)CC1 | -2.52% | 9.03% | 20.4% (active) | 23.5% (active) | 1.74% | 2.44% | 
COc1ccc(-n2c(Cc3cc(=O)[nH]c(=O)[nH]3)nnc2SCC(=O)N2CCC(C)CC2)cc1 | -11.5% | 4.4% | 98.2% | 96.9% | 2.92% | 0.47% | 
COc1cc(Cl)c(C)cc1NC(=O)CSc1nnc(-c2cccnc2)n1Cc1ccco1 | 4.79% |  | 84.8% | 79.8% | 0.775% | 7.75% | -3.48%
Cc1cc(/C=N/n2cnnc2)c(C)n1-c1ccc(OCc2ccccc2F)cc1 | -0.03% |  | 8.8% (active) | 13.7% (active) | 1.2% | 11.1% | -6.9%
O=C(O)c1cccc(N2C(=O)C3CC=C(Cl)CC3C2=O)c1 (centres undefined) | -4.4% | -10.2% | 95.6% | 92.4% | 1.16% | 3.38% | 
CCN(CC)C1CC(=O)N(c2cccc(C)c2)C1=O (centres undefined) | 20% |  | 105% | 101% | 2.06% | -0.69% | -1.11%
Cc1noc(/C=C/N(C)C)c1S(=O)(=O)N1CCCC(C(=O)Nc2ccc3c(c2)OCO3)C1 (centres undefined) | -1.3% | -0.88% | 89.1% | 89.7% | 2.2% | 7.17% | 
CC(NC(=O)CN1CCN(Cc2ccc(Cl)cc2)C1=O)c1ccc2c(c1)OCCO2 (centres undefined) | 2.64% | -21.2% | 84.1% | 86.3% | -0.3% | 0.27% | 
Cn1c(C(=O)N2CCC(C(=O)N3CCN(Cc4ccc5c(c4)OCO5)CC3)CC2)cc2sccc21 | -9.98% |  | 70.9% | 71.1% | 1.03% | 3.95% | -2.38%
COc1ccc(Cl)cc1N1C(=O)C2CCCN2C1c1ccc(F)c(F)c1 (centres undefined) | -5.22% | -6.92% | 98.1% | 92.7% | 1.33% | 6.15% | 
Cc1cccc(N(C)c2cc(C)nc3nc(C)nn23)c1 | -14.5% | -6.39% | 64.8% | 53.3% | 2.03% | 5.5% | 
CCc1nnc(NC(=O)c2ccc(S(=O)(=O)N(CC)CC)cc2)s1 | -7.41% | -3.27% | 104% | 90.9% | 1.52% | -0.37% | 
COc1ccc(OC)c(C2CC(=O)N3CN(c4cccc(Cl)c4)CSC3=C2C#N)c1 (centres undefined) | 1.31% |  | 100% | 95.4% | 2.46% | 8.89% | -2.23%
